From PubChem BioAssay
Only some compounds are listed: those with a hit (about 18% of all), similar ones and a draw of the others.
TDP1 block: blocks human tyrosyl-DNA phosphodiesterase 1; Q9NUW8; recombinant TDP1, AlphaScreen DNA substrate cleavage; Potency, µM (top dose mostly 130 µM), hits mostly inhibitors; 350,000 tested, 0.28% active; further: nearly all actives have a fitted effect of over 40% in size
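AlphaScreen read-out: signal falls as enzyme removes the 3' tyrosine-FITC from a 5'-biotinylated DNA oligo (15 nM, 5 min, RT). Enzyme was E. coli-made recombinant Tdp1 at 1 nM, exposed to compound for 15 min beforehand; beads 10 ug/ml, 10 min.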
DT40 TDP1 CPT: growth inhibition of DT40 Tdp1-/-;hTDP1 cells with camptothecin (screen for TDP1 inhibitors) | Potency, µM (titrated, usually from 46.2 µM), usual class: inhibitors | 420,000 tested, 12% active | chicken DT40 Tdp1-/-;hTDP1 cells + 20 nM CPT, ATP luminescence, 48 h; further: nearly all actives have a fitted effect of over 55% in size
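Chicken DT40 Tdp1-/- cells complemented with human TDP1, 400 cells/well, exposed to compounds plus 20 nM camptothecin for at least 48 h at 37 C; viability read as ATP content by CellTiter-Glo luminescence.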
PLK1 PBD inh: inhibitors of human PLK1 polo-box domain binding. P53350. AID 720504. Plk1 PBD binding of FITC phosphopeptide, fluorescence polarization. 360,000 tested, 2.8% active. Potency, µM, usual class: inhibitors; further: series mostly up to about 57 µM; nearly all actives have a fitted effect of over 65% in size
TDP1 cell noCPT: qHTS for Inhibitors of human tyrosyl-DNA phosphodiesterase 1 (TDP1): qHTS in cells in absence of CPT | 420,000 tested, 15% active | Potency, µM (doses to about 46.2 µM), hits mostly inhibitors | DT40 Tdp1-/- hTDP1 cells, no CPT, ATP luminescence, 48 h; further: nearly all actives have a fitted effect of over 55% in size
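A cellular qHTS used chicken DT40 cells lacking endogenous Tdp1 but carrying stably transfected human TDP1. Compounds were applied without camptothecin, and cell growth kinetics were judged by ATP-dependent luminescence after ≥48 hr.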
VDR inh: blocks the human vitamin D receptor; P11473; VDR-SRC2-3 peptide fluorescence polarization, 2 h; Potency, µM, actives largely listed as inhibitors; 400,000 tested, 0.93% active; AID 504847
Target sequence (P11473 whole entry, looked up): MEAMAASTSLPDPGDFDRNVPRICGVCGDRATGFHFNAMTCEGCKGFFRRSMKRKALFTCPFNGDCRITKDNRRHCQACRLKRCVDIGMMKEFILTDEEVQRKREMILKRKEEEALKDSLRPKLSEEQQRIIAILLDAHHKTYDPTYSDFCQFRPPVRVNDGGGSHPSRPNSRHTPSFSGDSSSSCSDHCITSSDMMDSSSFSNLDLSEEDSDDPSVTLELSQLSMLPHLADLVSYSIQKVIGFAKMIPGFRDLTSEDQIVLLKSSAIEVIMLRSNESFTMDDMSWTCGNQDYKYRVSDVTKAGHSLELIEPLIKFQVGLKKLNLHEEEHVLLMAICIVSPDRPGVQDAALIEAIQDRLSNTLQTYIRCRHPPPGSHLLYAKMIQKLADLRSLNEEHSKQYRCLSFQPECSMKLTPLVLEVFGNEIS
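Two reagent solutions held at 4 deg C in the dark were dispensed, compounds pinned at 23 nl, and the mixture incubated 2 h at room temperature. Read-out: fluorescence polarization of VDR–SRC2-3 peptide binding.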
GCN5L2 inh: GCN5L2 (KAT2A) acetyltransferase inhibition | Q92830 | GCN5L2 HAT assay, ThioGlo1 CoA-SH fluorescence | Potency, µM (top dose mostly 58.9 µM), usual class: inhibitors | 390,000 tested, 0.21% active | AID 504327
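Compounds, pin-transferred from DMSO stocks, meet 20nM GCN5L2 for 15 min before the reaction begins with H3(1-25) peptide (75uM) and acetyl-CoA (70uM). Thiol-reactive ThioGlo1 reports CoA release over 20 min at room temperature.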
VDR inh confirm: inhibits human vitamin D receptor, primary hit validation | AID 602199 | Potency, µM, most hits filed as inhibitors | shares compounds with VDR inh | 840 tested, 89% active | VDR-coactivator inhibition assay, qHTS confirmation
VDR FP fluor: confirmation of human VDR-coactivator binding inhibitors, fluorescein label | shares compounds with VDR inh | VDR-coactivator binding, fluorescein fluorescence polarization | Potency, µM (titrated, usually from 57.1 µM), most hits filed as inhibitors | 840 tested, 48% active
VDR bla: VDR (human) inhibition, cell-based beta-lactamase validation. Potency, µM (highest dose often 46.1 µM), usual class: inhibitors. shares compounds with VDR inh. VDR beta-lactamase reporter cells, FRET ratio; cells co-treated with VDR agonist LG190178. AID 602202. 840 tested, 23% active
VDR cytotox: cell toxicity, VDR inhibitor hit counter-screen; shares compounds with VDR inh; cytotoxicity counter-screen, cell viability, qHTS; Potency, µM (highest dose often 48.3 µM), usual class: cytotoxic; 840 tested, 18% active; AID 602204; further: nearly all actives have a fitted effect of over 75% in size
Numbers stand for hits. The call rests on the fitted dose curve; in most records, active means well fitted curve in the direction sought with a large enough effect; inconclusive means small, poorly fitted or top-dose-only effect, or another doubt; inactive means no such curve, though single readings can be large; an effect the other way counts as inactive or inconclusive.

How did O=C(CNC(=O)c1ccccc1)NCC(=O)OCC(=O)c1cccc2ccccc12 do in these assays?
TDP1 block: inactive; DT40 TDP1 CPT: inactive; TDP1 cell noCPT: inactive; VDR inh: inactive

What do the screens show for `Cc1ccc(Cl)cc1N1CCN(S(=O)(=O)c2ccc3[nH]c4c(c3c2)CCCC4)CC1`?
TDP1 block: inactive; DT40 TDP1 CPT: inconclusive; TDP1 cell noCPT: inconclusive; VDR inh: inactive; GCN5L2 inh: inactive

Results for COc1ccc(OC)c(NC(=O)c2nc(S(=O)(=O)Cc3ccccc3F)ncc2Cl)c1 ?
DT40 TDP1 CPT: 1µM; TDP1 cell noCPT: 0.63µM; VDR inh confirm: 2.8; VDR FP fluor: 4µM; VDR bla: 16µM; VDR cytotox: 11µM

What do the screens show for `O=C(O)CCS(=O)(=O)c1cc(Br)cc2c1N(C(=O)C1CC1)CC2`?
TDP1 block: inactive; DT40 TDP1 CPT: inactive; PLK1 PBD inh: inconclusive; TDP1 cell noCPT: inactive; VDR inh: inactive; GCN5L2 inh: inactive

What do the screens show for `O=C(Nc1ccc(F)cc1)c1nc(S(=O)(=O)Cc2ccccc2)ncc1Cl`?
TDP1 block: inactive; DT40 TDP1 CPT: 2.1µM; PLK1 PBD inh: 17µM; TDP1 cell noCPT: 1.6µM; VDR inh: inconclusive; GCN5L2 inh: inactive; VDR inh confirm: 3.5; VDR FP fluor: 2.8µM; VDR bla: 3.3µM; VDR cytotox: 19µM

Results for N#CC(C#N)=NNc1ccc(S(=O)(=O)N2CCCCC2)cc1 ?
TDP1 block: inactive; DT40 TDP1 CPT: inconclusive; PLK1 PBD inh: inactive; TDP1 cell noCPT: 16µM; VDR inh: 8.9µM; GCN5L2 inh: inactive; VDR inh confirm: 6.7; VDR FP fluor: 3.2µM; VDR bla: inactive; VDR cytotox: inconclusive

Results for O=C(NCc1ccccc1)c1nc(S(=O)(=O)Cc2ccc(F)cc2)ncc1Cl ?
TDP1 block: inactive; DT40 TDP1 CPT: 1.3µM; TDP1 cell noCPT: 1.5µM; VDR inh: 32µM; GCN5L2 inh: inactive; VDR inh confirm: 3.2; VDR FP fluor: 7.9µM; VDR bla: 21µM; VDR cytotox: 19µM

How did Nc1ccc(N2CCCC2)c(S(=O)(=O)Nc2cccc(C(F)(F)F)c2)c1 do in these assays?
TDP1 block: inactive; DT40 TDP1 CPT: inconclusive; PLK1 PBD inh: 4.7µM; TDP1 cell noCPT: 29µM; VDR inh: 40µM; GCN5L2 inh: inactive; VDR inh confirm: 11; VDR FP fluor: inconclusive; VDR bla: inactive; VDR cytotox: inactive

Results for CN(C)c1ccc(-n2cccc2/C=C/[N+](=O)[O-])cc1 ?
TDP1 block: inactive; DT40 TDP1 CPT: 16µM; PLK1 PBD inh: inactive; TDP1 cell noCPT: 4.1µM; VDR inh: 35µM; GCN5L2 inh: inactive; VDR inh confirm: 13; VDR FP fluor: 8.9µM; VDR bla: inconclusive; VDR cytotox: inconclusive

What do the screens show for `O=S(=O)(/N=S1/CC=CCN1S(=O)(=O)c1ccccc1)c1ccccc1` (stereo unspecified)?
TDP1 block: inactive; DT40 TDP1 CPT: inconclusive; PLK1 PBD inh: 1.5µM; VDR inh: 3.5µM; GCN5L2 inh: inactive; VDR inh confirm: 5.3; VDR FP fluor: inconclusive; VDR bla: inactive; VDR cytotox: inactive
